± gives the standard deviation of the averaged measurements.
System: A549
Assay: relative viability (normalised to negative control = 1, bortezomib = 0) (fraction); higher = less cytotoxic
Conditions: inflammatory serum-free RHB-A with cytokines + LPS, 5 d + 24 h CellTiter-Blue
[1] = compound 30 nM, GSK126 pretreatment: 5 uM GSK126
[2] = compound 30 nM, GSK126 pretreatment: none (vehicle)
[3] = compound 300 nM, GSK126 pretreatment: 5 uM GSK126
[4] = compound 300 nM, GSK126 pretreatment: none (vehicle)

SMILES	relative viability [1]	relative viability [2]	relative viability [3]	relative viability [4]
COc1cc2nccc(Oc3ccc(NC(=O)C4(C(=O)Nc5ccc(F)cc5)CC4)cc3)c2cc1OC [XL184; Cabozantinib]	0.903 ± 0.061	0.875 ± 0.12	0.986 ± 0.043	0.974 ± 0.014
Cc1cc(C(C)Nc2ccccc2)c2nc(N3CCOCC3)cc(=O)n2c1 (stereo not given)	0.763 ± 0.083	0.782 ± 0.067	0.737 ± 0.093	0.8 ± 0.1
Cc1c(NC(=O)OC[C@@H]2COCCN2)cn2ncnc(Nc3ccc4c(cnn4Cc4cccc(F)c4)c3)c12	0.806 ± 0.16	0.802 ± 0.081	0.56 ± 0.088	0.621 ± 0.052
CCN(CCO)CCCOc1ccc2c(Nc3cc(CC(=O)Nc4cccc(F)c4)[nH]n3)ncnc2c1 [AZD1152-HQPA(Barasertib)]	0.73 ± 0.079	0.714 ± 0.031	0.813 ± 0.13	0.696 ± 0.037
O=c1cc(-c2cccc3c2Sc2ccccc2S3)oc(N2CCOCC2)c1	0.781 ± 0.04	0.845 ± 0.035	0.833 ± 0.044	0.875 ± 0.069
N#CC1(c2ccc(NC(=O)c3cccnc3NCc3ccncc3)cc2)CCCC1 [Apatinib (YN968D1)]	0.83 ± 0.072	0.853 ± 0.054	0.936 ± 0.085	0.9943 ± 0.005
CS(=O)(=O)OCCCCOS(C)(=O)=O [Busulfan]	0.889 ± 0.017	0.865 ± 0.038	0.916 ± 0.067	0.893 ± 0.024
CN1CC[C@H](c2c(O)cc(O)c3c(=O)cc(-c4ccccc4Cl)oc23)[C@H](O)C1 [Flavopiridol (Alvocidib)]	0.777 ± 0.11	0.771 ± 0.15	0.0118 ± 0.0013	0.0301 ± 0.0094
c1cncc(CN2CCC(n3ncc4c(N5CCOCC5)nc(-c5ccc6[nH]ccc6c5)nc43)CC2)c1	0.861 ± 0.099	0.896 ± 0.11	0.73 ± 0.14	0.761 ± 0.073
CO[C@@]12[C@H](COC(N)=O)C3=C(C(=O)C(C)=C(N)C3=O)N1C[C@@H]1N[C@@H]12 [Mitomycin; Mitomycin C]	0.827 ± 0.16	0.845 ± 0.092	0.58 ± 0.1	0.47 ± 0.05
